These results are taken from PubChem BioAssay (NCI).

About 83,000 compounds went through this panel and 20% of them were active in at least one assay; those are over-represented in the sample as a whole.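 A percent growth of 40 corresponds to 60% growth inhibition; 0 means no net growth; -100 means all cells died. Active threshold: below 10.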 Unmarked numbers belong to inactive results. Active and inactive are the calls of the source.

Some test systems named below: SK-MEL-2 melanoma; EKVX NSCLC; SN12C renal; UO-31 renal; TK-10 renal; ACHN renal; CAKI-1 renal; CCRF-CEM leukemia; MOLT-4 leukemia; SR leukemia; RPMI-8226 leukemia; OVCAR-8 ovarian; OVCAR-5 ovarian; OVCAR-4 ovarian; SK-OV-3 ovarian; IGROV1 ovarian; OVCAR-3 ovarian; HS 578T breast; NCI/ADR-RES ovarian.
Common to all, as to assay: NCI-60 one-dose screen, 48 h (100 = growth as untreated, 0 = no growth, -100 = all killed)
Holding throughout (conditions): 10 µM unless noted

As to `Cc1ccc([C@H]2c3[nH]c4ccccc4c3C[C@H]3C(=O)N(CCCCCCC(=O)NO)CC(=O)N23)cc1`, the growth with SK-MEL-2 melanoma was 56.7%; in the test on EKVX NSCLC, 76.2%; in the test on SN12C renal, 67.6%; in the test with UO-31 renal it was 57.2%; in the test on TK-10 renal, 58.7%; with ACHN renal, 75.1%. Further, the growth is 51.2% in the test on CAKI-1 renal; 15.2% in the test with CCRF-CEM leukemia; 10.9% with MOLT-4 leukemia; 10.6% in the test with SR leukemia; 3.03% (active) in the test on RPMI-8226 leukemia; 39.5% with OVCAR-8 ovarian. Also, the growth in the test with OVCAR-5 ovarian was 44.7%; with OVCAR-4 ovarian, 59.2%; with SK-OV-3 ovarian, 63.3%; in the test with IGROV1 ovarian, 57.3%; in the test with OVCAR-3 ovarian, 47%; in the test on HS 578T breast, 52.5%. The growth in the test on NCI/ADR-RES ovarian was 94.5%.
Turning to `Nc1c(C(=O)Nc2ccccc2)sc2nc3c(cc12)C(=O)CCC3`, the growth with SK-MEL-2 melanoma is 38.7%; with EKVX NSCLC, 84.6%; with SN12C renal it was 59.8%; in the test with UO-31 renal it was 71.1%; in the test with TK-10 renal, 63.6%; in the test with ACHN renal, 49.7%. Besides, the growth in the test with CAKI-1 renal was 54.7%; in the test with CCRF-CEM leukemia it was 16.8%; in the test with MOLT-4 leukemia, 43.4%; with SR leukemia, 21.9%; with RPMI-8226 leukemia it was 30.2%; in the test with OVCAR-8 ovarian, 39.9%. For the same compound, the growth in the test with SK-OV-3 ovarian was 19.7%; in the test with IGROV1 ovarian, 36.4%; in the test with OVCAR-3 ovarian, -19.4% (active); in the test with HS 578T breast, 37.5%; in the test on NCI/ADR-RES ovarian, -6.39% (active).
Consider `CC(C)(C)c1nn(-c2ccccc2)c2c1C(=O)CSC(c1ccccc1Cl)N2` (stereo not drawn), for which the growth was 45.5% in the test with SK-MEL-2 melanoma; 30.8% in the test on EKVX NSCLC; 53.8% with SN12C renal; 29.2% in the test on UO-31 renal; 77.5% with TK-10 renal; 53.7% in the test on ACHN renal. The growth is 10% in the test on CAKI-1 renal; 11.4% in the test on CCRF-CEM leukemia; 20.9% in the test on MOLT-4 leukemia; -13.8% (active) in the test on SR leukemia; 42.9% in the test with RPMI-8226 leukemia; 35.7% with OVCAR-8 ovarian. For the same compound, the growth was 46.8% in the test on OVCAR-5 ovarian; 72.5% with OVCAR-4 ovarian; 7.26% (active) with SK-OV-3 ovarian; 30.3% in the test with IGROV1 ovarian; 11.3% in the test on OVCAR-3 ovarian; 47.5% in the test on HS 578T breast. Further, in the test with NCI/ADR-RES ovarian, the growth was 0.0963% (active).
Regarding `COc1ccc(C(=O)OC2C(OC3C(O)COC(O[C@H]4C[C@H]5[C@@H]6CC=C7C[C@@H](O)CC[C@]7(C)[C@H]6CC[C@]5(C)[C@H]4[C@H](C)C(=O)CCC(C)C)C3OC(=O)C(C)C)OCC(O)C2O)cc1` (stereo partly drawn), the growth is -37.2% (active) in the test on SK-MEL-2 melanoma; 30.2% in the test with EKVX NSCLC; 57.3% in the test with SN12C renal; -15.2% (active) in the test with UO-31 renal; 8.54% (active) in the test on TK-10 renal; 36.6% in the test with ACHN renal. Further, the growth in the test on CAKI-1 renal is 3.21% (active); in the test on CCRF-CEM leukemia it was -21.8% (active); with MOLT-4 leukemia it was -34.8% (active); with SR leukemia, 5.59% (active); with RPMI-8226 leukemia it was -27.4% (active); in the test with OVCAR-8 ovarian, 36.3%. For the same compound, the growth in the test with OVCAR-5 ovarian is 42%; in the test on OVCAR-4 ovarian, 60.9%; in the test on SK-OV-3 ovarian, -21.1% (active); with IGROV1 ovarian, 37.2%; in the test on OVCAR-3 ovarian, 60.5%; in the test on HS 578T breast, -2.09% (active). Further, the growth in the test on NCI/ADR-RES ovarian is 75%.
For the compound `O/N=C1\c2ccccc2-c2ccc(Br)cc21`, the growth with SK-MEL-2 melanoma was 115%; in the test with EKVX NSCLC it was 88.6%; with SN12C renal, 101%; with UO-31 renal it was 81.6%; with TK-10 renal it was 108%; in the test with ACHN renal it was 94.2%. For the same compound, the growth with CAKI-1 renal is 91.6%; in the test with CCRF-CEM leukemia, 71.8%; in the test on MOLT-4 leukemia it was 89.2%; with SR leukemia, 102%; in the test with RPMI-8226 leukemia, 105%; in the test with OVCAR-8 ovarian it was 105%. Besides, the growth with OVCAR-5 ovarian was 113%; in the test with OVCAR-4 ovarian, 104%; in the test with SK-OV-3 ovarian, 113%; in the test on IGROV1 ovarian, 116%; in the test on OVCAR-3 ovarian it was 118%; in the test with HS 578T breast, 158%. For the same compound, in the test on NCI/ADR-RES ovarian, the growth is 115%.
As for `COc1ccccc1CNCCCN1C(=O)c2ccc3c4c(ccc(c24)C1=O)C(=O)N(CCCOCCCCOCCCN)C3=O`, the growth in the test with SK-MEL-2 melanoma was -42.7% (active); in the test with EKVX NSCLC, -83.3% (active); with SN12C renal it was -87.5% (active); in the test with UO-31 renal, -21.1% (active); with TK-10 renal, 28.6%; in the test with ACHN renal, -62.2% (active). The growth was -4.24% (active) with CAKI-1 renal; 2.11% (active) in the test on CCRF-CEM leukemia; -9.44% (active) in the test with MOLT-4 leukemia; 7.67% (active) in the test on SR leukemia; -5.62% (active) with RPMI-8226 leukemia; -14.6% (active) in the test on OVCAR-8 ovarian. The growth with OVCAR-5 ovarian was -55.9% (active); in the test on OVCAR-4 ovarian it was -97.1% (active); in the test on SK-OV-3 ovarian, 25.3%; with IGROV1 ovarian it was -51.8% (active); with OVCAR-3 ovarian, -95% (active); in the test on HS 578T breast, 19.1%. For the same compound, the growth in the test on NCI/ADR-RES ovarian is -8.07% (active).
For `c1ccc(-c2ccc(-c3ccccc3)[nH]2)cc1`, the growth in the test with SK-MEL-2 melanoma is 98.7%; with EKVX NSCLC it was 75.6%; in the test on SN12C renal, 95.5%; in the test on UO-31 renal, 87%; in the test on TK-10 renal, 138%; in the test on ACHN renal, 100%. Besides, the growth was 83.6% in the test on CAKI-1 renal; 90.9% in the test on CCRF-CEM leukemia; 80.3% in the test on MOLT-4 leukemia; 96.1% in the test with SR leukemia; 79.7% in the test with RPMI-8226 leukemia; 101% in the test on OVCAR-8 ovarian. Moreover, the growth with OVCAR-5 ovarian was 104%; with OVCAR-4 ovarian, 75.8%; in the test with SK-OV-3 ovarian, 107%; in the test with IGROV1 ovarian, 85.8%; with OVCAR-3 ovarian it was 106%; with HS 578T breast, 100%. In addition, the growth with NCI/ADR-RES ovarian was 96.4%.
Turning to `COc1ccc(/C=C/c2nc3ccccc3c(=O)n2-c2ccc(C#Cc3ccc(C(C)(C)C)cc3)cc2C)c(OC)c1`, the growth in the test with SK-MEL-2 melanoma is 104%; in the test with EKVX NSCLC it was 85.1%; with SN12C renal, 89.6%; in the test with UO-31 renal, 79.5%; in the test on TK-10 renal it was 101%; in the test on ACHN renal, 105%. Moreover, the growth with CAKI-1 renal is 76.9%; in the test with CCRF-CEM leukemia it was 75.8%; in the test on MOLT-4 leukemia, 76.5%; in the test on SR leukemia, 42%; in the test with RPMI-8226 leukemia, 52%; with OVCAR-8 ovarian, 110%. Also, the growth in the test on OVCAR-5 ovarian is 120%; in the test with OVCAR-4 ovarian it was 97.9%; in the test with SK-OV-3 ovarian, 103%; with IGROV1 ovarian, 109%; in the test with OVCAR-3 ovarian, 87.5%.
